From article PMC13494018
Values without a mark were called inactive. How the calls were made is not given here.

Target: VTCN1, Q7Z7D3
Sequence (Q7Z7D3 whole entry): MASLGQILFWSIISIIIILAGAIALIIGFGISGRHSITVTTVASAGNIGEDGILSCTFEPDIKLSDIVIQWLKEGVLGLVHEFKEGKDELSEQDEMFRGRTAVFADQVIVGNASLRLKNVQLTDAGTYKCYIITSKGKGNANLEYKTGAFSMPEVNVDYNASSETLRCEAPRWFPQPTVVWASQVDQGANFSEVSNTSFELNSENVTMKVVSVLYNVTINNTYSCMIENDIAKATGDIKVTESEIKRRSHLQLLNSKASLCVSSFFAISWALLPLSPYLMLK

Row | Binder | binding in a display sort
1 | design_597_f3dcd2b3-c7aa-4b15-88bc-bbb8d01a18cd_2474_dldesign_0_cycle1_af2pred (protein) MKADEEAAKKAAAARDTAFDKIAAGEDPQAAYDAAKAEMKKIAEEYGVSPETKEKIEKGIKALERFAAAAAKAAA | not found
2 | design_598_15ab41e9-cad4-4381-8935-81f74b313fe8_205_dldesign_0_cycle1_af2pred (protein) DFKAKADAEATLERAEQAEKAAKKIGEELAKLAEEAKKLAEAGLKSDDPEKREALTKAARELLKELQKLGKEKKEK | not found
3 | design_597_f3dcd2b3-c7aa-4b15-88bc-bbb8d01a18cd_2357_dldesign_0_cycle1_af2pred (protein) NEEIKAKQLAGRLEALADSLKSAAEKAAKETKDPEKAKKLKEIAKEAEKAVEEAKKKIKEGKAEEAYKEGKEKVEKAKKEVEKIAKE | not found
4 | design_597_f3dcd2b3-c7aa-4b15-88bc-bbb8d01a18cd_2160_dldesign_0_cycle1_af2pred (protein) NATEIYREGREKAKELAKKGGKLVKDGEEFARRLVAAANTYFADPEEGEKQLDELIKEAEKESPEAAKIAKEVLKAAKEYLKKLDEEG | not found
5 | design_598_15ab41e9-cad4-4381-8935-81f74b313fe8_790_dldesign_0_cycle1_af2pred (protein) MEKEAEKFAEEGKKKVEELKKKLEENKDNAEKNEELAKKARELAKEFEEEGKKAPEEMRKKLAEIAQEAREVAAEAKGLAIIAKEK | not found
6 | design_598_15ab41e9-cad4-4381-8935-81f74b313fe8_231_dldesign_0_cycle1_af2pred (protein) AEAELARAREVAKRVAEKLREAAKEAEKIDPEVAEKGRKVAEAAEAATAGTVEEIAAATQEARQALAEAEFLVKK | not found
7 | design_598_15ab41e9-cad4-4381-8935-81f74b313fe8_1188_dldesign_0_cycle1_af2pred (protein) KEEEEKKKEEEWKKKADAEAAIEQGKNALEAAKKDPSKAKEAAKVAKKLAKRAPEAKEELEKIAKEAEAIGKA | not found
8 | design_597_f3dcd2b3-c7aa-4b15-88bc-bbb8d01a18cd_2262_dldesign_0_cycle1_af2pred (protein) AEAEEALKAAKAAAAKAKEAADAAIADPATKAAGEKAKKLIEAREKKAEANASDVRVLQSAVEFFNHMAAALKKILA | not found
9 | design_598_15ab41e9-cad4-4381-8935-81f74b313fe8_88_dldesign_0_cycle1_af2pred (protein) GSAKELAEKLRYVNRKIKEAGELAKELEKAGYPEEAKKLRELAQKARDALMAGDLDAAYKAAKELEEKIKEAKKKLEA | not found
10 | design_598_15ab41e9-cad4-4381-8935-81f74b313fe8_127_dldesign_0_cycle1_af2pred (protein) SAMDLLLEILDYNDEALKAAKEGNKEEMEKYIKKAFEIAEELGKKYGPEAEERAKRYVEKAKKEAEEIYKK | not found
11 | design_598_15ab41e9-cad4-4381-8935-81f74b313fe8_1370_dldesign_0_cycle1_af2pred (protein) AEFAVKILETLAERVPPEYAVVAREAAEIVKEKGAEGAREAARLVREAAERNPELPEEHRKAMLNAARVLEILAEAE | not found
12 | design_598_15ab41e9-cad4-4381-8935-81f74b313fe8_686_dldesign_0_cycle1_af2pred (protein) SPTEMQEALTDADGYAVLAKNAGIEEVAKKAKEAAKKIKELIKQARADPSKAPELAKKAKELAKEAEKEFEKAKKEFE | not found
13 | design_598_15ab41e9-cad4-4381-8935-81f74b313fe8_121_dldesign_0_cycle1_af2pred (protein) MMEKKKKEAEIKRDAAIEQAKTIVEANKDKPFEEILEKVEKSVERFKESIEKIDPEIGKEEGEKARKESEEIVKKASEA | not found
14 | design_598_15ab41e9-cad4-4381-8935-81f74b313fe8_1360_dldesign_0_cycle1_af2pred (protein) DPAQAAFTAKAKERAEQLKALAKEFPEEAEKLTKLAEEGLKLAAGDAETQKKAAEKLQEAYELAAEARAKKA | not found
15 | design_598_15ab41e9-cad4-4381-8935-81f74b313fe8_1028_dldesign_0_cycle1_af2pred (protein) SDEKLAAEASQVGLELKAEVKAGNANPEIKEKLSKEALEKAEKAVKEFEKKSPAAGKVAKEMLKKIKEAAKE | not found
16 | design_597_f3dcd2b3-c7aa-4b15-88bc-bbb8d01a18cd_2332_dldesign_0_cycle1_af2pred (protein) SVVEEVKEEAKKAIEEGKKGDAGTAAALGYEAKALAEQKAKLYPEEAEELKKIAEEVKKEAKEIAEKKLKEKKAA | not found
17 | design_598_15ab41e9-cad4-4381-8935-81f74b313fe8_1419_dldesign_0_cycle1_af2pred (protein) DIAKVTQQAQEELTEYAFKVPELKEEFDAARKESVKLGKEGASTSPEAAEKASKEIKKITEEMKKKAEEAL | not found
18 | design_597_f3dcd2b3-c7aa-4b15-88bc-bbb8d01a18cd_2475_dldesign_0_cycle1_af2pred (protein) MTPLEESAAKAQEAREEAAEKEQKGKLLAEKGNYKEGAKEYKKGAEELKKAAKFAEEAGDKEAAERLKKRAERLEKLAKEYEKKAK | not found
19 | design_598_15ab41e9-cad4-4381-8935-81f74b313fe8_13_dldesign_0_cycle1_af2pred (protein) AEKSREEGVKKAEEAAKLAKEAGLEEKAKKIKEAAKKAAKTGTDEDLKELSKTALEAAKLADPEKGAKISELRVEAAGYFELARIQ | not found

Row | Binder | binding in a display sort
20 | design_597_f3dcd2b3-c7aa-4b15-88bc-bbb8d01a18cd_2142_dldesign_0_cycle1_af2pred (protein) AAAAAAAEAARAEAAKAFTEAIDLAYSDPKYIPILEKTSEDSAATFIAAGKLSGKTAEWTAKGELIKKTSERIIKDIKK | not found
21 | design_598_15ab41e9-cad4-4381-8935-81f74b313fe8_887_dldesign_0_cycle1_af2pred (protein) GEEKSRAAAEALRAATRAVRAAAATAAAADPATAAAVRAAWAAAVKADDLADAEAALRAAAAAATDPATRALLNAAADAYATIAAIA | not found
22 | design_598_15ab41e9-cad4-4381-8935-81f74b313fe8_1154_dldesign_0_cycle1_af2pred (protein) EKAKKAAEYSSEAAKHAIKAAKLLKEAGAPQEVLNLLQEAIVNMDKAAEYYAAAMEAAKKNPELGPEIQAELKKAEEHTKKANELL | not found
23 | design_598_15ab41e9-cad4-4381-8935-81f74b313fe8_1263_dldesign_0_cycle1_af2pred (protein) GMEEIEKRNEEVKKKAEELKKQVEKAEKLAEKGDPEGKKLAEETKKKAIELAKSNPEAEPEVKTEITEIAVEAQGIEHLMKIK | not found
24 | design_598_15ab41e9-cad4-4381-8935-81f74b313fe8_148_dldesign_0_cycle1_af2pred (protein) MAEEAKKTSDAIREMVKIAKEAGKEVAGSPEAQKKIAAARDKAMDAVAAGEDPEEQLKKAKEEIEAVVAEEKA | not found
25 | design_598_15ab41e9-cad4-4381-8935-81f74b313fe8_72_dldesign_0_cycle1_af2pred (protein) SELVKKASDLYRELVRKAREVAEKAGKAGDPEEAKKLAGDAVWAAQENVEEGIKIAKELGKKTGVEKEVEEFIKLMKEYAKALEEVSN | not found
26 | design_597_f3dcd2b3-c7aa-4b15-88bc-bbb8d01a18cd_2077_dldesign_0_cycle1_af2pred (protein) EIKKLAAEAFDYYYEAKAMADALKADKNGKEAAKKIEELAKKIKEYGKKILETKDLKEAKKLYEEAKKLYEEAVKIFDEFAK | not found
27 | design_597_f3dcd2b3-c7aa-4b15-88bc-bbb8d01a18cd_2462_dldesign_0_cycle1_af2pred (protein) DPLREAAKAAVEAMGKAAKEVGLTKEASELAGLVHEALSAAKAGIHAKEILKEAAEAAKKAAEEYPEAKELFEKVAKEVEKMEKLV | not found
28 | design_597_f3dcd2b3-c7aa-4b15-88bc-bbb8d01a18cd_2241_dldesign_0_cycle1_af2pred (protein) EAAAIAKEAAAVAEEAAKKEEDPGKAEALKKAAKRIKAAAAGTKFEIASAVASAAEQAEWVGYPKEVVDKLEAKAEKIEKA | not found
29 | design_598_15ab41e9-cad4-4381-8935-81f74b313fe8_801_dldesign_0_cycle1_af2pred (protein) AEKEKKIEELEAKAKEYEAKGKAAEAAGDYKTAAEYYEKAADAYLEMAKVDPEKAEEYIKKAQELYRKSIQYEAKASAA | not found
30 | design_598_15ab41e9-cad4-4381-8935-81f74b313fe8_1446_dldesign_0_cycle1_af2pred (protein) IDSKKASELIREAVRNAQKAGEIAKSLPNGEEIKKRVAEALLLAIDPETAEEGIKLLEELAKEAEELNPEAGKHIKEAAEHLKKFAEL | not found
31 | design_598_15ab41e9-cad4-4381-8935-81f74b313fe8_273_dldesign_0_cycle1_af2pred (protein) SMAKKIEEGKKLAEELREAVRTAQAIGARLDALVAADPSVAPLATEIRAKASEAIFKIADGKEEEGKALMEEATALAAAAEAAAAAAA | not found
32 | design_598_15ab41e9-cad4-4381-8935-81f74b313fe8_1361_dldesign_0_cycle1_af2pred (protein) DETKKALAEMSELRHQLDAEAKWYEKHAKESEKYKEAAKEAKEGADYAKKALKKAKEGTPEEALKAAKEALEELKKKEEKVEKLFKEA | not found
33 | design_597_f3dcd2b3-c7aa-4b15-88bc-bbb8d01a18cd_2381_dldesign_0_cycle1_af2pred (protein) AAAEAAAAAAKAAAKAEAAKHLEKAFDLIADGGTVEEVEKEAEKAIEYAAKADEKYKKLAERTAKRIIENAKIAAKREEEN | not found
34 | design_597_f3dcd2b3-c7aa-4b15-88bc-bbb8d01a18cd_2297_dldesign_0_cycle1_af2pred (protein) MEEAEKLLKKAEEAAKKGDAETAKKLAEELRELSKKEKDKEKAAAYSEAAFEAKGYAFLAEIKQEKKKELE | not found
35 | design_598_15ab41e9-cad4-4381-8935-81f74b313fe8_1042_dldesign_0_cycle1_af2pred (protein) NLEELIKKAIKAAEKGDAKGAVTYVMDAGAEAGDMKLAVEVGRKIQELLATDPAAGKAASAALIKEAGKKFL | not found
36 | design_597_f3dcd2b3-c7aa-4b15-88bc-bbb8d01a18cd_2336_dldesign_0_cycle1_af2pred (protein) AQAAKVAAALAAAEKRLAISTARAKELAKKNPQAGYEYMEIRTDHMAAALAKVDPAAGAEVKARGAALAAEIKA | not found
37 | design_598_15ab41e9-cad4-4381-8935-81f74b313fe8_1412_dldesign_0_cycle1_af2pred (protein) DSPAMQLNEALTDAKYAADKIKEVDPSLAPEAQALYDKVKALLEKARKGDAATVAAAAKEAKALAEQAEKLLKQAKERAKKA | not found
38 | design_597_f3dcd2b3-c7aa-4b15-88bc-bbb8d01a18cd_2339_dldesign_0_cycle1_af2pred (protein) AKALRYAGRAEIYMELAETAAKLAIEAAKKDPAEGKKYLEKMKEKVKKAVELAEKADPALAKEYEAKGKELIEKAEKAIKAQIEKA | not found
